Only some compounds are listed: those with a hit (about 3.6% of all), similar ones and a draw of the others.
HCT116 PTEN-null: growth suppressors of cells with PTEN tumor suppressor deletion; viability, % at 10 µM; AID 827; HCT116 PTEN-null viability, CellTiter-Glo, 60 h; stronger effect = lower value; hit rate 1.2% among 140,000;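 active means viability at or below a set limit, 4 SD under the median of all tested compounds, cut at about 3.7% in these data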;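 further: PTEN knockout HCT116 line with beta catenin targeted HCT116 as companion control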
WT yeast gro inh: growth inhibition of WT yeast, mitochondrial fusion screen | mitochondrial fusion phenotypic screen, WT strain | inhibition, % at 10 µM | hit rate 2.1% among 190,000; in the data active means inhibition above about 58%; tested in S. cerevisiae
hDAT+cocaine: human DAT dopamine uptake with cocaine, either direction | Q01959 | LLC-PK1 hDAT cells, [14C]-dopamine uptake with cocaine IC80; actives deviate in either direction | B-score at 10 µM | hit rate 1.3% among 110,000 | AID 449768;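 active means Z score or B-score, a plate-position-corrected score, falls beyond the plate's 99.7% confidence bounds, in either direction; inactive means both scores lie inside the 99.7% bounds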
Target sequence (Q01959 whole entry, looked up): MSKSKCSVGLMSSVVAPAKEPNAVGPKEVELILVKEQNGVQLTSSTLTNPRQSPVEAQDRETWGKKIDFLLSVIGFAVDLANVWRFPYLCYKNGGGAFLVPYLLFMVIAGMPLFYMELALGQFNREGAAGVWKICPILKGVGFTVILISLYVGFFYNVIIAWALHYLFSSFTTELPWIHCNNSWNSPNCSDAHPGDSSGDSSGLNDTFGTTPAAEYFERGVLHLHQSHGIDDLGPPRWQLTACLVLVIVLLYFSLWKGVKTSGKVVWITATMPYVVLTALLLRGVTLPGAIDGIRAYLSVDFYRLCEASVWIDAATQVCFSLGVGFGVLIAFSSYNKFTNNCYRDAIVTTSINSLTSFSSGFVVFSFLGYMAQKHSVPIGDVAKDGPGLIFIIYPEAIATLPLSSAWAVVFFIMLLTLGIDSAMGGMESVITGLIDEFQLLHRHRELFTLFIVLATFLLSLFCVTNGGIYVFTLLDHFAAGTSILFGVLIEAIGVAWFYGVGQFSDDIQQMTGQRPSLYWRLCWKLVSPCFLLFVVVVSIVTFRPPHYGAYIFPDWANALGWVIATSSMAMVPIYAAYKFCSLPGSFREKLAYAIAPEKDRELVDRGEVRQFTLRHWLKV
bCat KO growth: beta-catenin-lacking colon tumor cell growth suppression; AID 818; viability, % at 10 µM; hit rate 1.5% among 140,000; HCT116 beta-catenin knockout viability, CellTiter-Glo, 60 h; stronger effect = lower value;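 active means viability at or under a set limit, the compound median less 4 SD, cut at about 6% in these data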
Numbers stand for hits; n = inactive; x = no result shown.

SMILES	HCT116 PTEN-null	WT yeast gro inh	hDAT+cocaine	bCat KO growth
CO/N=C(\Cn1ncc(NC2CCCCC2)c(Br)c1=O)c1ccc(Cl)cc1	n	71	n	n
O=C(c1ccc(C(F)(F)F)cc1)C1CCCN(C(=O)CCc2cnccn2)C1 (centres undefined)	x	n	x	x
CN(C)c1ccc(-c2nnc(SCC3CCCO3)n2C)cc1 (centres undefined)	x	n	x	x
C/C(=N\NC(=O)C1CCCN(S(=O)(=O)c2ccccc2)C1)c1cccnc1 (centres undefined)	n	n	2.4	n
COc1cccc(Nc2nc(NCCO)c3ccccc3n2)c1	n	60	n	n
CCOC(=O)C(=O)N1CCN(c2ccccc2OC)CC1	x	n	x	x
COc1ccc(S(=O)(=O)N2CCCCCC2)cc1C(=O)OCc1c(C)noc1C	n	97	n	n
CCCOc1ccc(C(=O)C(CN2CCOCC2)c2ccccc2)cc1 (centres undefined)	2.1	n	n	2.6
COC(=O)C[C@H]1c2cc(F)ccc2S(=O)(=O)N1Cc1ccccc1	x	x	n	x
CCc1ccc2[nH]c(=O)c(CN(CCCN3CCOCC3)C(=O)Nc3cccc(Cl)c3)cc2c1	1.9	n	3.3	1.9
COc1ccc(CNC(=S)NCc2ccc(OC)cc2)cc1	x	n	x	x
O=C(NCc1ccco1)c1nnc(Cc2ccc(F)cc2)o1	n	n	n	n
Cc1ccc(C(=O)c2ccc(N3CCOCC3)c(F)c2)cc1	n	n	4.5	n
O=C(CSc1ncn[nH]1)NCc1ccccc1	n	89	n	n
CN(CC(=O)Nc1ccc(SC(F)F)cc1)C1CCCCC1	x	n	x	x
O=[N+]([O-])c1ccc(CSc2nnc(SCc3ccc(Cl)cc3)s2)cc1	n	n	x	n
CC1CCc2ccccc2N1C(=O)c1cccs1 (centres undefined)	n	n	-7.3	n
C=CCn1c(SCC(=O)Nc2ccc3c(c2)CCC3)nnc1-c1cccs1	n	70	n	n
CC1CCN(S(=O)(=O)c2ccc(NC(=O)CCN3C(=O)c4ccccc4C3=O)cc2)CC1	n	n	n	n
Cc1ccc(NC(=S)N=Nc2c(O)n(C)c3ccc(S(=O)(=O)N4CCOCC4)cc23)cc1C	n	n	x	n
CCN1C/C(=C/c2ccc(OC)c(O)c2)C(=O)/C(=C/c2ccc(OC)c(O)c2)C1	x	n	x	x
CCC(C)(C)NC(=O)c1cccc(NC(=O)C(C)C)c1	x	n	x	x
C/C(=N\NC(=O)C1CCCN(S(=O)(=O)c2ccccc2)C1)c1ccncc1 (centres undefined)	n	n	n	n
CCOC(=O)CSc1nc2cc(OC)ccc2cc1C#N	n	n	-9.8	n
COc1ccc(-n2cc(C(=O)O)c(=O)cc2C)cc1	x	n	x	x
SMILES	HCT116 PTEN-null	WT yeast gro inh	hDAT+cocaine	bCat KO growth
C=C(C)COc1ccc(-c2n[nH]c(C)c2Oc2ccccc2OC)c(O)c1	n	n	n	n
C/C(=N\OC(=O)c1ccc(Cl)cc1)c1nccs1	n	n	-2.76	n
CSCc1cc(N2CCOCC2)nc(SCc2ccc(Cl)c(Cl)c2)n1	n	62	n	n
COc1ccccc1N(CC(O)COc1ccc(C)cc1)S(=O)(=O)c1ccccc1 (centres undefined)	n	n	x	n
O=C(CN1C(=O)COc2ccccc21)N(Cc1cccnc1)Cc1cccc(F)c1	n	77	n	n
CN(CCC#N)C(=O)COC(=O)c1cccnc1Nc1ccccc1F	x	n	x	x
COC(=O)C1=C(C)N(CCc2cc(OC)c(OC)c(OC)c2)C(=O)N[C@H]1c1cccs1	n	n	x	n
CC(=O)c1ccc(Cc2ccc(C(C)=O)cc2)cc1	x	n	x	x
COc1cccc(C(C(=O)NC2CCCC2)N(C(=O)c2ccco2)c2ccc(-n3cnnn3)c(C)c2)c1OC (centres undefined)	x	n	x	x
Cc1ccc(S(=O)(=O)N2CCN(C(=O)c3cc(=O)c4ccccc4o3)CC2)cc1	x	n	x	x
c1ccc(N2CCN(Cc3nnnn3C3CCCCC3)CC2)cc1	n	n	n	n
O=C(CN1CCN(c2ccccn2)CC1)N1c2ccccc2Sc2ccc(C(F)(F)F)cc21	n	66	n	n
CCOC(=O)Cc1nc2ccccc2n(CC#N)c1=O	x	n	x	x
Cc1ccc(-c2cn(-c3ccc(SC(F)F)cc3)c3[n+]2CCC3)cc1	n	n	x	n
CC(C)/C(=N/Nc1ccccc1[N+](=O)[O-])c1ccccc1	x	63.8	x	x
CN1/C(=C/C(=O)c2nc(S(C)(=O)=O)ncc2Cl)C(C)(C)c2ccccc21	2.6	n	n	2.0
O=C(NCCc1ccccc1)[C@@H]1CC=C[C@@H]2CCN(C3CCCCC3)C(=O)[C@@H]21	x	x	n	x
Cc1nn(CCC(=O)O)c2nc(-c3cccnc3)cc(C(F)(F)F)c12	n	n	n	n
CSc1nnc(C)c(=O)n1COC(=O)c1ccc(S(=O)(=O)N2CCOCC2)cc1	n	n	x	n
CCOC(=O)c1cc(-c2ccc3c(c2)OCO3)nc2onc(C)c12	n	78	n	n
CNc1ccccc1C(C)(C)c1cc(-c2cccc(Br)c2)no1	x	72.7	x	x
